# Screen size: about 1,400 compounds; about 980 (70%) were called active. Not shown: some 16% with an inconclusive outcome. The set was probably picked from earlier hits. Not all results are given here. A number with no mark means an inactive call. Calls follow the shape of the full dose curve.
# Assay: Natriuretic polypeptide receptor (hNpr1) antagonism - Counterscreen GloSensor control cell line; also: nearly all actives have a fitted effect of over 70% in size
# Conditions: HEK293 GloSensor cGMP, SNP-stimulated, luminescence; series mostly up to 57.6 µM; activity change, negative = inhibition: at the top concentration
# Method: cGMP production was measured using a circular permutated firefly luciferase (FLuc) enzyme functionally linked to the cGMP binding domain of human phosphodiesterase 5 (GloSensor technology pGS-40F, (Fan, F. et al. 2008). The cGMP-sensor was expressed in human embryonic kidney 293 (HEK-293) cells and FLuc activity was measured after stimulation with the NO-donor sodium nitroprusside (SNP). SNP activates the endogenously expressed soluble guanylyl cyclase (GC) producing cGMP which then binds to the GloSensor resulting in FLuc activation, the enzymatic activity of which can be measured as bioluminescence with addition of luciferin substrate. F. Fan, B. F. Binkowski, B. L. Butler, P. F. Stecha, M. K. Lewis, K. V. Wood, Novel genetically encoded biosensors using firefly luciferase. ACS Chem Biol 3, 346-351 (2008).
# PROTOCOL TABLE (as described by Inglese J, Shamu CE and Guy RK. 2007) SEQUENCE No. (e.g., 1, 2, 3, etc.); PARAMETER (e.g., Cells, Incubation, Reagent, etc.); VALUE and DESCRIPTION. 1. Cells. Seed 1500 HEK293 cGMP-sensor cells per well in 4uL into Greiner 1536-well white/solid bottom high base, TC plates. 2. Incubation. Incubate plated cells at 37C in 5% CO2, 95% RH overnight. 3. Reagent. Add 1uL per well GloSensor reagent from Promega (2% final concentration) or CO2 independent media vehicle control to respective columns of Greiner 1536-well plates. 4. Incubation. Incubate plated cells at room temperature for 2 h, protect from light. 5. Compounds. Library compounds and DMSO vehicle control added at 23nL per well, transferred by Pin Tool. 6. Incubation. Incubate plated cells for 30 min. at room temperature, protect from light. 7. Detector. GloSensor baseline pre-read luminescence measured using CCD-based camera (Viewlux). 8. Compound. Add 1uL of sodium nitroprusside (SNP) to 50 uM final concentration to stimulate soluble guanylyl cyclase (GC) or CO2 independent media as vehicle control. 9. Incubation. Incubate treated cells at room temperature for 20 min., protect from light. 10. Detector. GloSensor post-SNP luminescence measured using CCD-based camera (Viewlux). NOTES (numbers refer to Sequence numbers above; values are from representative experiments) 1. HEK293 cells expressing GIP/pGS-40F were grown to 85-95% confluence (48-72 h) in T175 culture flasks (CO2 independent media supplemented with 10% FBS, 1% Pen/Strep antibiotics, and 1 ug/mL puromycin). Trypsinize and harvest cells from T175 culture flasks and filter through 40 um cell strainer. Cells counted with Invitrogen Countess (30,000,000 - 50,000,000 cells/flask). Cells diluted to a final concentration of 375 cells/uL in CO2 independent media and a Millipore multidrop used to dispense 1500 cells per well (4uL/well) into 13 1536-well Greiner White/Solid bottom, high base tissue-culture treated (TC) plates and one Aurora 1536-well Black/Clear bottom, low base, TC plate (for visual inspection of cell health throughout the duration of the assay). 2. Cells incubated for 24 h. at 37C in 95% RH incubator with metal lid having gas-exchange holes. 3. Prepare GloSensor Reagent (Promega): Reconstitute GloSensor luciferase substrate by adding 8.2mL Hepes buffer to 250mg substrate, mix well, protect from light and stored at -80C. Prepare a fresh 12% GloSensor solution in CO2 independent supplemented plating media (see above). Mix well and store at ambient temperature, protected from light. 1uL 12% GloSensor Luciferase Reagent added (2% final concentration) to respective columns of 13 x 1536-well Greiner plate with BioRaptr, 1uL CO2 independent plating media added to respective columns as vehicle control with BioRaptr. 4. Cells incubated for 2 h. at ambient temperature, protected from light with metal lid having gas-exchange holes. 5. 23nL of library compounds or DMSO vehicle control transferred to 13 Greiner white/solid bottom high base, TC plates in 11 interplate 1:3 titrations (see Yasgar, A. et al. 2008) with Pintool. 6. […]
# % is scaled to controls: 0 for no effect and ±100 for the full control effect; potency is read from the fitted curve at half-maximal effect.
SMILES,Potency,"activity change, negative = inhibition [%]"
CCC(CC)c1cc([C@H]2CN3CC[C@H]2C[C@@H]3CNS(=O)(=O)c2ccccc2C#N)nc(-c2ccncc2)n1,,-6.91
CCC(CC)c1cc([C@H]2CN3CC[C@H]2C[C@@H]3CNS(=O)(=O)Cc2ccccc2)nc(-c2ccncc2)n1,,2.91
COc1cc2c(cc1Oc1cccc(N(C)C)c1)NC(=O)C21CCN(Cc2ccccn2)CC1,19.3 µM (active),
COc1cc2c(cc1OCc1ccncc1)NC(=O)C21CCN(c2ncc(F)cn2)CC1,44.4 µM (active),
COc1cc2c(cc1Oc1cccc(N(C)C)c1)NC(=O)C21CCN(CCC(C)C)CC1,31.4 µM (active),
CCC(CC)c1cc([C@H]2CN3CC[C@H]2C[C@@H]3CNC(=O)NCc2ccccc2)nc(-c2ccncc2)n1,,-5.58
COc1cc2c(cc1Oc1cccc(N(C)C)c1)NC(=O)C21CCN(c2cnccn2)CC1,21.7 µM (active),

# Reference: PubChem BioAssay AID1347051 (National Center for Advancing Translational Sciences (NCATS), 2019)
